Screening data: PubChem, Center for Chemical Genomics, University of Michigan
Dicer inh – inhibitors of human Dicer processing of pre-microRNA; Q9UPY3; cat-ELCCA pre-miR-21 Dicer processing, chemiluminescence; hits give high values; z-score at 25 µM; hit rate 6% among 47,000; in the data active = z-score above about 3, passing the limit was not always enough;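 also: higher signal means more uncleaved substrate so more Dicer inhibition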
Of the large screens only hits and unclear results are named; the others gave an inactive call. Only a selection was taken, and hits are over-represented in it overall.

CCOc1ccc(/C(O)=C2\C(=O)C(=O)N(c3nnc(C)s3)C2c2ccc(OC)cc2)cc1 (stereo unspecified)	none
COC(=O)C1=C(C)NC2=C(C(=O)CC(C)(C)C2)C1c1ccccc1OC(C)C (stereo unspecified)	none
CC(=O)Nc1ccc(S(=O)(=O)C[N+](=O)[O-])cc1	none
C(/C=C/C=C/Nc1ccccc1)=Nc1ccccc1	none
O=C(CN1C(=O)c2ccccc2S1(=O)=O)NCCSCc1ccc(Cl)cc1	none
O=C(Oc1c(Cl)cc(Cl)c2cccnc12)c1cccs1	none
O=C(COc1ccc(F)cc1)N(Cc1cccs1)C1CCS(=O)(=O)C1 (stereo unspecified)	none
COC(=O)Oc1ccc2c(=O)c(-c3ccccc3)coc2c1	none
CCCCOC(=O)Oc1ccc2c(=O)c(Oc3ccc(C)cc3)coc2c1	Dicer inh 3.55
COC(=O)n1c(=O)oc2cc(Cl)ccc21	none
O=S(=O)(c1ccc2ccccc2c1)N1CCCCC1	none
Cc1nn(C)c(C)c1CNC(=O)c1cc2n(n1)C(C(F)(F)F)CC(c1ccc3c(c1)OCO3)N2 (stereo unspecified)	none
CCCSc1nc2ccccc2n1CC(=O)O	none
Cc1c2c(=O)n(-c3nc4ccccc4s3)nc-2cc(O)n1CCc1c[nH]c2ccccc12	none
CSc1sc(NC(=O)Nc2cccc(C(F)(F)F)c2)cc1S(=O)(=O)C(C)C	Dicer inh 3.3
Cc1ccc2nc(-c3ccc(N)cc3)[nH]c2c1	Dicer inh 4
Nc1ccc(-c2nc3ccccc3o2)cc1	none
COc1ccc(C(=O)CC2(O)C(=O)N(CCc3ccccc3)c3ccc(Br)cc32)cc1 (stereo unspecified)	none
O=S(=O)(NCc1ccccc1)c1cc(Br)c(Br)s1	none
CCN(C(=S)Nc1c(C)cccc1Cl)c1ccccc1	none
CCOC(=O)c1sc(N2C(=O)C(=O)/C(=C(/O)c3ccccc3)C2c2ccc(F)cc2)nc1C (stereo unspecified)	none
Cc1ccc(-c2cc(O)cc3sc(=O)oc23)cc1	Dicer inh 8.1
COc1ccc(S(=O)(=O)NC2CCSC2=O)cc1 (stereo unspecified)	Dicer inh 3.7
Cc1ccn2cc(-c3cccc(S(=O)(=O)N(C)C)c3)nc2c1	none
COc1ccc(S(=O)(=O)N(C)C2CCCCC2)cc1-c1nnc2c3ccccc3c(C)nn12	none
COc1ccc(/C=N/Nc2ncnc3scc(C)c23)cc1	none
COc1cccc2c1OC(c1cccc(F)c1)N1N=C(c3ccccc3O)CC21 (stereo unspecified)	Dicer inh 7
CSc1nc(C)nc(N/C=C2\C(=O)c3sccc3N(C)S2(=O)=O)n1	none
O=C(CCc1nc(-c2ccc(Cl)cc2)no1)NNC(=S)NCCc1ccccc1	none
Nc1c(-c2ccc(Cl)cc2)cnc2c(-c3ccccc3)cnn12	Dicer inh 3.14
Cc1ccc(C(=O)CC2(O)C(=O)N(Cc3ccccc3)c3ccc(Cl)cc32)cc1 (stereo unspecified)	none
CN(C)/C=N/C(=S)Nc1cccc(F)c1	none
O=C1Nc2ccc(I)cc2/C1=C/c1cc(Br)c(O)c(Br)c1	Dicer inh 4.5
Cc1cc2n(n1)C(c1cccs1)Nc1c(C)cccc1-2 (stereo unspecified)	none
CCCOCC1CC2(CC(C)(c3csc(Nc4ccc(C)cc4)n3)OC2=O)C(=O)O1 (stereo unspecified)	none
COc1ccc(CN2COc3ccc(F)cc3C2)cc1	none
CN(CCOC(=O)c1cc2ccccc2o1)C(C)(C)C	none
CCS(=O)(=O)N1CCN(Cc2cc(Br)ccc2O)CC1	Dicer inh 4.9
CCN1C(=O)C2(/C(=C(/O)c3ccc(F)cc3)C(=O)C(=O)N2CCCN2CCOCC2)c2ccccc21 (stereo unspecified)	none
Cc1ccc(-c2cc(C(F)(F)F)c(C#N)c(SCC(=O)O)n2)cc1	none
COc1ccc(C2CC(=O)C3=C(C2)Nc2ccccc2NC3c2cccc(O)c2)cc1 (stereo unspecified)	none
C#CCOC(=O)CCCN1C(=O)c2cccc3cccc(c23)C1=O	none
O=C(Nc1ccc(F)cc1F)c1nccnc1Oc1cccc(C(F)(F)F)c1	none
CN(C)c1ccc(/C=C2/OC(=S)NC2=S)cc1	Dicer inh 3.4
Cn1c2ccccc2n2c(CCC(=O)O)c(-c3ccccc3)nc12	none
CC1=C(C(=O)OC(C)C)C(c2coc3ccccc3c2=O)C2=C(CC(c3cccs3)CC2=O)N1 (stereo unspecified)	Dicer inh 3.3
C=C(C)Cn1c(CN2CCOCC2)nc2c1c(=O)[nH]c(=O)n2C	none
Cc1ccc2occ(C3Nc4ccccc4NC4=C3C(=O)CC(c3ccccc3Cl)C4)c(=O)c2c1 (stereo unspecified)	none
Cc1ccc(-c2nc(NCCCN(C)C)c3ccccc3n2)cc1	none
CC(=O)Oc1ccc(C2C(C(=O)OCC(C)C)=C(C)NC3=C2C(=O)CC(c2cccs2)C3)cc1 (stereo unspecified)	none
CCCc1ccc(SC(=O)N(C)C)cc1O	none
N#Cc1c(NC(=O)CSc2nnnn2-c2ccccc2)sc2c1CCCC2	none
COC(=O)c1cn(C(=O)COc2ccc(Cl)cc2)c2ccccc12	none
CC(SCC(=O)O)(SCC(=O)O)c1cccc([N+](=O)[O-])c1	none
COc1ccccc1C1Nc2ccccc2-c2cc(C)nn21 (stereo unspecified)	none
O=S(=O)(CCSc1nccc(-c2cccs2)n1)c1ccc(F)cc1	none
O=C(c1cc2n(n1)C(C(F)(F)F)CC(c1ccco1)N2)N1CCN(c2ccccn2)CC1 (stereo unspecified)	none
CSc1cccc(-n2c(=O)n(Cc3ccccc3)c(=O)c3[nH]cnc32)c1	none
CCOC(=O)C1=C(O)C(=O)N(C2CCCCC2)C1	none
C=CCn1c(SCc2ccc(F)cc2)nc2sc3c(c2c1=O)CCC(C)C3 (stereo unspecified)	none
CC(=O)c1ccc(C#N)c(SCC(=O)c2ccccc2)n1	none
CC(C)n1c2ccc(F)cc2c2nc3ccccc3nc21	none
c1ccc(-c2cc3ncnc(N4CCSCC4)c3s2)cc1	none
O=S(=O)(c1ccc(-c2ccc(S(=O)(=O)N3CCCC3)s2)s1)N1CCCC1	none
COc1ccc(C(=O)Oc2ccc3c(=O)c(Oc4ccccc4Br)coc3c2)cc1OC	Dicer inh 3.1
Cc1cc(C)cc(Oc2coc3cc(O)ccc3c2=O)c1	Dicer inh 4.34
CC1(C)CC(=O)c2cnc(N3CCN(Cc4ccc5c(c4)OCO5)CC3)nc2C1	none
Cc1nn(CC(=O)N/N=C/c2c(F)cccc2Cl)c(C)c1Br	none
S=c1[nH]nc(Cc2n[nH]c(=S)n2-c2ccccc2)n1-c1ccccc1	Dicer inh 3.3
Cc1nc(C)c(-c2csc(Nc3ccc(C(=O)O)cc3)n2)s1	none
CCCCCCc1cc2c(C)cc(=O)oc2cc1O	none
Cc1ncc(CCCCN(C)C)c2c1[nH]c1ccccc12	Dicer inh 7.7
Fc1ccc(/C=N/Nc2nc(-c3ccccc3)cs2)cc1	Dicer inh 6.78
CCOCCOC(=O)COc1ccc2c(=O)c(Oc3cc(C)ccc3C)coc2c1	Dicer inh 3.4
CCOC(=O)COc1nc(-c2ccccc2)cc(-c2ccccc2)c1C#N	none
Nc1nc(SCC(=O)c2ccc(Cl)cc2)nc2sc3c(c12)CCCCC3	none
O/N=C/c1c(-c2ccccc2Cl)[nH]c2ccccc12	none
CCOc1ccc(C2C3=C(CC(C)(C)CC3=O)Nc3nc(-c4ccc(OC)cc4)nn32)cc1 (stereo unspecified)	none
O=C(O)CCC(=O)N1c2ccccc2NC2=C(C(=O)CC(c3ccccc3)C2)C1c1cccc(F)c1 (stereo unspecified)	none
Cc1nc2nc(C)c(Cc3ccccc3)c(=O)n2[nH]1	none
Cc1ccc(C(=O)OCCSc2ccc(C(F)(F)F)cn2)cc1	none
COc1cc(Cl)c(NC(=O)c2cccc(C(F)(F)F)c2)c(OC)c1	none
CN(C)c1ccc(CNC2CCCCC2)cc1	none
C/C(=N\O)C(C)(C)Nc1cc(C(F)(F)F)cc(C(F)(F)F)c1	none
COCCCN1C(=O)c2ccc3c(=O)n4c5ccc(Cl)cc5nc4c4ccc(c2c34)C1=O	none
COc1ccccc1C1Nc2ccc(C)cc2-c2cc(C)nn21 (stereo unspecified)	Dicer inh 3.5
Cc1c(C)c(C)c(S(=O)(=O)Oc2c(Cl)cccc2Cl)c(C)c1C	Dicer inh 6.93
O=S(=O)(Nc1cc(C(F)(F)F)cc(C(F)(F)F)c1)c1ccccn1	none
O=C1c2oc3ccccc3c(=O)c2C(c2ccc(O)cc2)N1Cc1ccccc1 (stereo unspecified)	none
COc1cccc(C2CC(c3ccccc3)=NN2C(=O)CCCC(=O)O)c1OC (stereo unspecified)	none
